The full ranking holds about 59,000 sequences; the median of the read-out is about -0.00055, and the lowest 2% start at about -2. The full list was thinned out, with the lowest values kept by preference.
Test: Identification of proteins required for the processing of the EWS-FLI1 nascent transcript;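 further: robust z of luciferase light less the median z of siRNAs with the same seed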
Details: TC32 Ewing sarcoma NR0B1-luc vs CMV-luc (EWS-FLI1 target promoter against control promoter), 48 h; screened at 20 nM (by protocol)
Method in brief: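 Three siRNAs per gene, each in a separate well at 20 nM, were transfected into TC32 cells bearing either reporter construct. Luminescence was measured two days on, and per-gene comparison relied on seed-corrected Z values.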

Compared with UUGUGAACUGAUUACACUG against CCDC66, UUGACCAUCAAGUAUUAGC against WDR47 is lower in seed-corrected z-score: 0.423 for the first, -10.6 for the second.

Compared with UUCUGAUCAAGGCUAGACC against SHROOM3, UGAACUCCUCUGCAUAUUC against HLA-F is higher in seed-corrected z-score: -0.584 for the first, 0.183 for the second.

Going from UUGGUGUCCGGAGAGGUGU against IRF3 to AACUCCGUCAGUUCCUUCC against FAM167A, the seed-corrected z-score rises from -0.0987 to 0.463.

Compared with ACAGCUAUCACUGCAUGCC against OR14J1, UUUAGGUACAGAAUCCCUG against HDHD3 is higher in seed-corrected z-score: -3.81 for the first, 0.511 for the second.

First: UCUUCAAUAAUGUGCAUCC against SEMA4G
Second: UUCUCCGUUUCUGUUAUGC against SYCP2L
The seed-corrected z-score of the first is lower: 0.069 for the first, 0.199 for the second.

Compared with UGCUGUUCUGUGCUGUUCC against ARID5A, UCAGGCUCAACCACCAGCA against ESRRA is higher in seed-corrected z-score: -2.31 for the first, -1.16 for the second.

Going from UAUAUCCACAGUGCGGAUC against RAB13 to AUACUUGCGAUAAAGGUGC against CSGALNACT1, the seed-corrected z-score falls from 0.253 to -1.05.

First: UCAGCUCCAACUGAAGGUC against ID1
Second: AAUGGUGUCAGUUCCUCUG against ETFA
The seed-corrected z-score of the first is lower: 0.724 for the first, 0.854 for the second.

Compared with AGCAUUACAACUAAAAUCC against ZSCAN10, UAGCCAUUCUCGCUCAUGC against AZU1 is higher in seed-corrected z-score: -3.27 for the first, 0.88 for the second.

Compared with UGAUCUAUCUUAGUCGCUC against POLQ, UUUCCGUACAUGAAGCAGC against AGBL5 is lower in seed-corrected z-score: -0.0262 for the first, -0.0403 for the second.

Compared with UUCAUUAUCGAUUUUUGCC against CYB5R2, UGGGAUGAGAGACUCCUCC against C6orf25 is higher in seed-corrected z-score: -0.288 for the first, -0.121 for the second.

First: UGUUGUAGUGGGCCAGACG against HIST1H2BG
Second: UCCGAAAGCACCACGAUGA against SIGIRR
The seed-corrected z-score of the first is lower: -2.35 for the first, 0.222 for the second.

Compared with AAAGGCCCAACAUCUGACU against ZDHHC8P1, UUCCGACUCGCUGAAGUGC against RPS6KA4 is higher in seed-corrected z-score: 0.314 for the first, 0.407 for the second.

Compared with UUGGGUACCUCAGUCCACG against SNRPD2P1, UUUGUUGUAGUCACAUUCC against S100A3 is higher in seed-corrected z-score: -5.01 for the first, -1.11 for the second.

Going from UAAGGAAGUAGUCUCGUUU against TUBGCP6 to UAGUGGAUAUAUCUCGGCC against YLPM1, the seed-corrected z-score falls from 0.26 to 0.196.

Compared with UAUACUCGAAAUGUGGUUC against KIAA1586, UUGCAGAGCAUGUGAGUCC against KRTAP13-3 is higher in seed-corrected z-score: -0.337 for the first, -0.281 for the second.

Going from UGCAUGUCGGGAUAGUUGC against GRIN2D to UCCUCGUUCAGCACCCUUC against DNAJB13, the seed-corrected z-score falls from 0.123 to -0.18.

Going from UUUGAUGAUCUGUAAGGCC against CNOT10 to UGUAUUGCAAGGUUAUAAC against ZNF836, the seed-corrected z-score rises from -2.03 to 0.433.

Going from AAAGUGAACAUCGGGUCCC against LILRA4 to UCCAUGUUGACUAAGAUUC against GRHL3, the seed-corrected z-score falls from -0.351 to -0.595.

First: UUUCUGGUAAAACUCCUCA against HS1BP3
Second: UGACGUGACAAGCUGAAUG against ALYREF
The seed-corrected z-score of the first is higher: 0.892 for the first, -0.554 for the second.

First: UUAGAUUGCACAAUCCUGU against DMRTC1
Second: UUAAGAUUGACCUUUCUCC against KIAA1755
The seed-corrected z-score of the first is higher: 0.235 for the first, -0.0251 for the second.

Going from UUUGGUGCUUAGUUUGUUC against LOC642262 to AUCUUUACAAAUACCCUGC against BCL11A, the seed-corrected z-score rises from -2.38 to -0.136.

Going from UUUAUAUUCAAUGGGCUUC against FAM45A to UAAGGUUCGGAUAUGGGUA against C9orf24, the seed-corrected z-score rises from -0.523 to -0.108.

Compared with UUCUUUAUAGGCAUAGGCU against RPH3A, UAAGGUUGGUGACUGGAGA against MUC6 is higher in seed-corrected z-score: -2.08 for the first, -0.303 for the second.

Going from UUUCUGUAGGCUUUUCUGG against DPCR1 to UUCUCCAUCAAAUUAGCCG against LIN52, the seed-corrected z-score rises from -0.53 to 0.578.

Going from UAGCUUCAAUACUUCAUCC against LRRC27 to UUCGAGCUUUCUUAUGUCC against SLC12A6, the seed-corrected z-score rises from -0.986 to -0.303.

First: UGUUAUUGAAGAUGUCAGC against SLF2
Second: ACAGCAAGCAUUCAGAGUC against MMS19
The seed-corrected z-score of the first is lower: -2.1 for the first, 0.146 for the second.

Compared with UCUGGAAUAACGGUGCAGC against C15orf62, AUAUCAAUGAUUGAGAGGU against OR4F15 is higher in seed-corrected z-score: -1.54 for the first, 0.359 for the second.

Compared with AACUCUGCGAACACGGCCU against AQP5, UAAGGCCCAAAUUUGUCUC against HSF4 is higher in seed-corrected z-score: -2.17 for the first, -0.0642 for the second.

Going from UACAUUGACAGCAUAUCCU against NSDHL to UGAUGAAGUAGAGACGUGC against EXTL2, the seed-corrected z-score falls from 0.882 to 0.177.

Compared with UAAAAUGUCUGACUCCUUG against CDKN1A, AAACUGGUUGGAGUUGUUG against ITGB2 is higher in seed-corrected z-score: -0.147 for the first, 0.512 for the second.

Compared with UGUUUUACCAACAGCACCA against CDC42, UCAGGUGGUAGGGAGGUUG against UBE2L6 is lower in seed-corrected z-score: -1.21 for the first, -2.37 for the second.

First: CAGGUAGAACGUGUCGUCC against ENDOG
Second: AAUGAGAUUAUGUUGGUCA against SNX29
The seed-corrected z-score of the first is higher: 0.88 for the first, -1.19 for the second.

First: UUCUAUGCAAUCCAAAACC against DGKB
Second: UUAGUUUCUACAUUAUUGU against ENTPD1-AS1
The seed-corrected z-score of the first is lower: 0.554 for the first, 0.559 for the second.

First: UAGGAGAUAAAGAUAACUA against OR5B2
Second: AGUACUACAAACCAAAUCC against FAM35A
The seed-corrected z-score of the first is lower: -12.5 for the first, -0.242 for the second.

First: UUCCAUAUUUAUUAGAGCC against PURG
Second: UUGAGAUAGGCUGAGACCU against TMPRSS4
The seed-corrected z-score of the first is higher: 1.54 for the first, -0.502 for the second.

First: AAUUGUCGUAGUCAGUAUC against PAEP
Second: UUUGUCUUUUGCAUCUUUC against SFPQ
The seed-corrected z-score of the first is higher: -0.99 for the first, -2.66 for the second.

First: AUCGUUCACGUCUUGAUCC against CPSF6
Second: AUAGGGAGCACUUGGGAGC against C20orf24
The seed-corrected z-score of the first is higher: -0.744 for the first, -1.49 for the second.

First: AAACCUUCCAUUGUUGAGG against ACADVL
Second: UUCGCUGUCACUGUGGUUG against FAM134C
The seed-corrected z-score of the first is higher: 0.629 for the first, -1.48 for the second.

Compared with UAUUAUUCGACUCAUGGUC against EFCAB2, UAACAUCGCACCAGUAAUC against L3MBTL4 is higher in seed-corrected z-score: -2.54 for the first, -0.0952 for the second.

Compared with UGUUCCUUUAUUGUAGCCC against ALG13, UGUAGGACAAGCGCUGCUG against DGCR6 is lower in seed-corrected z-score: 0.155 for the first, -0.188 for the second.

Going from AUAUUAGCAUUCUUAAUGG against ABCB10 to UUCAUGACUCUUGCAUUCC against ZNF473, the seed-corrected z-score rises from -0.347 to -0.227.

Going from UAUAGUCUGCGUAGAGUUC against BSCL2 to UCGGUAUUCGAUGUGGUCC against CD177, the seed-corrected z-score rises from 0.905 to 1.39.

Going from AUAAGAUACCUCUCUAUUC against NXPE1 to UGAUAUAGCCUCCAUAUGC against INVS, the seed-corrected z-score rises from -3.1 to -0.175.

Going from UUCUAAUCUAGUGAUUAGC against LDB2 to UAAACUGAAACGGAAAUGC against PTCHD3P1, the seed-corrected z-score falls from 0.172 to -0.411.

First: UUGAGUUUGUCACAGUUUC against SH3BP2
Second: UUUCAGCUUAGGAAAGGCA against KRTDAP
The seed-corrected z-score of the first is higher: 0.349 for the first, -4.29 for the second.

Going from AGAUCUAUUGUGAACAGCC against FLT3 to UAGGUAAAUAGCCUCGUGC against CEACAM19, the seed-corrected z-score rises from -0.0495 to 0.0325.

Going from UUGCAUUUUCAGGUACUUG against RDH5 to UUUGUAAGCUCUGUCAUCC against FAM13B, the seed-corrected z-score rises from -0.555 to -0.0737.

Compared with ACCUGUCAAAGAGCAAAGC against AMD1P3, UCUGAGUUUUGAGCUGUCC against MST1R is lower in seed-corrected z-score: 0.646 for the first, -0.112 for the second.

First: UGUCUAAUGACAAUGCUGU against UBR5
Second: UACUGCUAGAUUGAGAUCC against KDM5D
The seed-corrected z-score of the first is higher: -0.38 for the first, -2.31 for the second.

First: UAUCUUGCAUAAGUCUUGU against XRCC6BP1
Second: UACUCUUUUCCACGAAUCC against CCDC141
The seed-corrected z-score of the first is higher: 1.28 for the first, -0.626 for the second.

First: UUCAAUACCAAAGAUAUUG against BTF3P16
Second: UGAGGUCCCAGAUUCUCAG against FBXW4
The seed-corrected z-score of the first is lower: -2.14 for the first, 0.248 for the second.

First: UCUUCGUCAUCGUUCAUUC against ZC3H4
Second: AUAGACAUCUGAUCCGUUC against PGK1
The seed-corrected z-score of the first is lower: -2.37 for the first, -0.0528 for the second.

First: UCUGCGACAUUCCUCAUAG against XPO1
Second: AUCCAGAUUAGUUUCCCUC against VIM
The seed-corrected z-score of the first is higher: -0.546 for the first, -2.52 for the second.

Compared with UCAAUCUCAACGGUCACCG against NLRP1, UUUGAUUGAGGCAUAUGCG against REEP6 is lower in seed-corrected z-score: 1.3 for the first, 1.08 for the second.

Compared with UCAGGUUCAGCAGGAAGUG against ADAMTS10, UUAAUGGUGACCUUGACCU against C19orf47 is higher in seed-corrected z-score: -0.537 for the first, -0.413 for the second.

First: AACUGAGUUGUAGAGCUGC against IL12RB1
Second: AAUUCUUUUUGUCUGGAUC against PRSS35
The seed-corrected z-score of the first is lower: -0.226 for the first, 0.405 for the second.

Going from UAAAUCUGCUCUCCUUUCC against LY86 to UUCUCUUCAACAAGUGACA against C6orf201, the seed-corrected z-score falls from 0.785 to -2.08.

First: UCUCUGUCCUCAAAAGUGG against CLCN4
Second: UACGUGAGCUUGUACAGCC against MTTP
The seed-corrected z-score of the first is lower: -0.277 for the first, -0.0803 for the second.

Going from UCGAGUGUGAUGUCUCUUC against AGO3 to UUGUGCACCACGAGAGUAG against RAB40AL, the seed-corrected z-score falls from 0.413 to -2.28.

First: UUCUGGAGCAGUUCGACAG against CNPPD1
Second: UUCUCAAUCAGCACGGCCC against GPX2
The seed-corrected z-score of the first is higher: 0.781 for the first, -0.162 for the second.

First: UCAUGUACACUGCUAAUUC against SLC30A10
Second: AUACUGUUCACCGAGAAGG against TSPEAR
The seed-corrected z-score of the first is higher: 0.696 for the first, -3.82 for the second.

First: UAUGUUGGUGCUCAUACUC against MED11
Second: UUAAACUCAGGCUUUGGUC against HABP4
The seed-corrected z-score of the first is higher: 0.678 for the first, -1.03 for the second.

Compared with UACUGAUUCACAAUGACCU against RNF208, UAACUUGAUAACAGGUGCC against OR10T2 is lower in seed-corrected z-score: -0.361 for the first, -5.77 for the second.

Going from AAAAACAACAGAAGCAUGC against TSPAN8 to UGUUGUUCAACAAAACCGC against KRT28, the seed-corrected z-score rises from 0.399 to 0.472.

Going from AUAGGCAUAUGGUUAGGCC against SS18 to ACAGCGUACAGCAAACACG against TMEM54, the seed-corrected z-score falls from -2.03 to -12.
